Measurements as given in PubChem BioAssay.
Calls of active or inactive are those of the source.

How the values were obtained:
[1] = E. coli DRC41 culture turbidity changes, primary screen, E. coli filamentation inducer project, strain DRC41, OD650, 48 h (AID 1152);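 note: E. coli MC1000 strain DRC41 lacking acrAB efflux pump and sulA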; details: E. coli DRC41 (acrAB sulA), higher = more signal, called active from +8 up or from −8 down
[2] = small-molecule binders of probe aLefty1, primary screen, biochemical, small-molecule microarray, 635/667 nm fluorescence (AID 1153); details: higher = more signal;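 note: score merges spot fluorescence with signal-to-noise ratio from the scanned slide images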
[3] = PSAC antagonists in infected red cells, primary screen, cell-based, P. falciparum Indochina, OD700, 1 h (AID 1154); details: P. falciparum Indochina infected RBC osmotic lysis, higher = more signal, called active from +8 up or from −8 down
[4] = PSAC antagonists in infected red cells, primary screen, cell-based, P. falciparum Indochina, OD700, 2 h (AID 1155);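 note: lysis reports solute entry through the parasite surface anion channel PSAC; channel blockers reduce lysis of infected cells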; details: P. falciparum Indochina infected erythrocytes, osmotic lysis OD700; higher = more signal, called active from +8 up or from −8 down
[5] = osmotic lysis modulators in infected erythrocytes, primary screen, PSAC antagonist project, cell-based, P. falciparum Indochina, OD700, 3 h (AID 1156); details: higher = more signal, called active from +8 up or from −8 down
[6] = PSAC antagonists in infected red cells, primary screen, cell-based, P. falciparum Indochina, OD700, 18 h (AID 1157); details: P. falciparum Indochina infected erythrocytes, osmotic lysis OD700, 18 h; higher = more signal, called active from +8 up or from −8 down
[7] = modulators of S6 phosphorylation in cells, primary screen, cell-based, A549, cytoblot, luminescence, serum-stimulated (AID 1158); details: A549 phospho-S6 cytoblot, 5 h, higher = more signal;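 note: serum-stimulated A549 lung adenocarcinoma cells; signal is phosphorylated S6 detected by cytoblot immunostaining with HRP secondary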
[8] = molecular target: NADPH oxidase 2 (Homo sapiens) (UniProt P04839); experiment: NOX2-dependent H2O2 signal modulators, primary screen, NOX inhibitor project, cell-based, HEK293-NOX2, PMA-stimulated, Amplex Red fluorescence (AID 1159); details: 45 min, higher = more signal, called active from +8 up or from −8 down; note: test concentration not given here
NADPH oxidase 2 (Homo sapiens), sequence (P04839 whole entry, looked up): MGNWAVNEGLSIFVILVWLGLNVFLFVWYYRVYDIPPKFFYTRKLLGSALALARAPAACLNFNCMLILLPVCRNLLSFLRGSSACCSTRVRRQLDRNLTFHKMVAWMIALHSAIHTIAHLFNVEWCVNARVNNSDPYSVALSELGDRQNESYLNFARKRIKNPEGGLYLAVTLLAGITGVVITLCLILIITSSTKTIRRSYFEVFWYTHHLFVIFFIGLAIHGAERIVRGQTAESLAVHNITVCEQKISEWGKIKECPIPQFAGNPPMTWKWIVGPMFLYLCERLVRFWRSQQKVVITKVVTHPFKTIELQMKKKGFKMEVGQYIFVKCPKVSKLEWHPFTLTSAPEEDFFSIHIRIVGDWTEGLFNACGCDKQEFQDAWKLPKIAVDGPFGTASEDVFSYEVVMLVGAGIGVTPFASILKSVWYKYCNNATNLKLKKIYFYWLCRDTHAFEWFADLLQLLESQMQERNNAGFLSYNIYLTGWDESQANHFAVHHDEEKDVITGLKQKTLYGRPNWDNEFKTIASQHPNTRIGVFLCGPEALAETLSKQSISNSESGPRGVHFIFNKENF

[9] = molecular target: NADPH oxidase 4 (Homo sapiens) (UniProt Q9NPH5); experiment: NOX4-dependent H2O2 signal modulators, primary screen, NOX inhibitor project, cell-based, HEK293-NOX4, tetracycline-induced, Amplex Red fluorescence (AID 1160); details: 45 min, higher = more signal, called active from +8 up or from −8 down
NADPH oxidase 4 (Homo sapiens), sequence (Q9NPH5 whole entry, looked up): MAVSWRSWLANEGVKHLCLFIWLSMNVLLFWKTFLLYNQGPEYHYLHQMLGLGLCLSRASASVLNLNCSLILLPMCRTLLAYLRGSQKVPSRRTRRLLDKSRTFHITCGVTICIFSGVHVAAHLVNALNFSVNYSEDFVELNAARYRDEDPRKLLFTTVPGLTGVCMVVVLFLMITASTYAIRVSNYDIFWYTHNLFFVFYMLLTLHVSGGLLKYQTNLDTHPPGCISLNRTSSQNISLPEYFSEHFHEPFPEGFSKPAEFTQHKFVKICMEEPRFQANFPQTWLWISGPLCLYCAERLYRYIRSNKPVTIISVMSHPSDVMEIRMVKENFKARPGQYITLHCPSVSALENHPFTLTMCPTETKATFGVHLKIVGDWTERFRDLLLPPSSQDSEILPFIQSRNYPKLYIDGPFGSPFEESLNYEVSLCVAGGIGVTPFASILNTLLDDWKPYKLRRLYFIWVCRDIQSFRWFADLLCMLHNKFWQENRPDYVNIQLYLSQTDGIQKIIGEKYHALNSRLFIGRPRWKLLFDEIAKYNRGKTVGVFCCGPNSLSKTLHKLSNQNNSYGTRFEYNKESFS

[10] = molecular target: NADPH oxidase 5 (Homo sapiens) (UniProt Q96PH1); experiment: NOX5-dependent H2O2 signal modulators, primary screen, NOX inhibitor project, cell-based, HEK293-NOX5, Amplex Red fluorescence (AID 1161); details: HEK293-NOX5, ionomycin, 45 min, higher = more signal
NADPH oxidase 5 (Homo sapiens), sequence (Q96PH1 whole entry, looked up): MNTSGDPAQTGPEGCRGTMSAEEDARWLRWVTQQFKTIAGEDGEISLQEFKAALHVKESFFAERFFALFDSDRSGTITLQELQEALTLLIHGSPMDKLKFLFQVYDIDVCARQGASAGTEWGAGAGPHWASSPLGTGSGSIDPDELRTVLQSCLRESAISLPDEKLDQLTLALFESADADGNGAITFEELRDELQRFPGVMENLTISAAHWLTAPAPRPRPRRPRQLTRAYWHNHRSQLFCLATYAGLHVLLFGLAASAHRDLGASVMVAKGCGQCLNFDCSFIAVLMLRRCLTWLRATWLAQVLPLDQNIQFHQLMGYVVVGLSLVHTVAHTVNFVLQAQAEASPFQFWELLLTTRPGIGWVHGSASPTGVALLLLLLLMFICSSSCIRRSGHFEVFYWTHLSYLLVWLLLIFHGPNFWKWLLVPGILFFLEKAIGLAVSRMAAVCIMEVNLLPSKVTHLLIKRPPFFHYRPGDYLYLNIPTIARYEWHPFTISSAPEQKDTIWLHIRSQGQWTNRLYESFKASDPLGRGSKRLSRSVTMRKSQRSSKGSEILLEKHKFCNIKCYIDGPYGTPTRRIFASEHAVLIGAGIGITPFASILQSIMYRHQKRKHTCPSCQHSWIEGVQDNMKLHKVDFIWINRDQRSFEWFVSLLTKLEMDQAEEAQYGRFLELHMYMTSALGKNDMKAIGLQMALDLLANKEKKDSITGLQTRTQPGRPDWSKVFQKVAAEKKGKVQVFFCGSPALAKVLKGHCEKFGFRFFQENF

Row | SMILES | z-score [1] | composite z-score [2] | z-score [3] | z-score [4] | z-score [5] | z-score [6] | z-score [7] | z-score [8] | z-score [9] | z-score [10]
1 | CN(C)C(=O)[C@]1(Cc2ccccc2)N=C(c2ccc(OCCCO)cc2)O[C@@H]1c1ccccc1CN=[N+]=[N-] | 0.631 (inactive) | 0.313 | 27.3 (active) | 17.5 (active) | 1.11 (inactive) | 2.14 (inactive) | 0.0358 | -3.22 (inactive) | -0.846 (inactive) | -1.24
2 | C=C(C)[C@@H]1CC=C(C(O)C2C=CC3C(=O)N(C)C(=O)C3N2Nc2ccc([N+](=O)[O-])cc2[N+](=O)[O-])CC1 (stereo not given in full) | -1.03 (inactive) | 0.807 | 22.8 (active) | 6.33 (inactive) | 0.0383 (inactive) | 1.46 (inactive) | -1.42 | -0.188 (inactive) | 0.811 (inactive) | 2.85
3 | C=CC[C@@]12N=C(c3ccc(OCCCO)cc3)O[C@@H]1c1ccccc1N(CCC)C2=O | 1.39 (inactive) | 0.568 | 35.3 (active) | 36.6 (active) | 1.75 (inactive) | 6.24 (inactive) | 0.697 | -3.4 (inactive) | -0.215 (inactive) | -1.75
4 | [N-]=[N+]=Nc1ccccc1[C@@H]1OC(c2ccc(OCCCO)cc2)=N[C@]1(Cc1ccccc1)C(=O)NCCN1CCOCC1 | 0.146 (inactive) | 0.142 | 30.2 (active) | 26.5 (active) | 3.9 (inactive) | 1.92 (inactive) | 1.39 | -3.29 (inactive) | -1.23 (inactive) | -2.13
5 | CN(C)CCCCNC(=O)[C@H]1C[C@H]2C(=O)N3CCC[C@H]3C(=O)N2[C@H]1c1cccc(OCCO)c1 | -0.019 (inactive) | 0.517 | 2.99 (inactive) | 0.502 (inactive) | 0.348 (inactive) | 0.178 (inactive) | -0.0038 | 0.787 (inactive) | 1.37 (inactive) | 0.803
6 | C=C(CCCC)/C(=C/C[C@H](OC(=O)c1ccncc1)c1ccc(OCCO)cc1)c1cnc2ccccc2c1 | 0.339 (inactive) | 0.127 | 26.5 (active) | 11.9 (active) | 1.98 (inactive) | 1.31 (inactive) | -0.594 | -0.0888 (inactive) | 0.589 (inactive) | -0.964
7 | COCC(=C=CC[C@H](O)c1ccccc1OCCO)C[C@H](O)COCc1ccccc1 | -0.186 (inactive) | 0.131 | 9.07 (active) | 1.07 (inactive) | 0.287 (inactive) | 0.896 (inactive) | -0.408 | 0.0204 (inactive) | -1.22 (inactive) | -1.92
8 | C[N+](C)(C)CCCC[C@@H]1NC(=O)[C@H]2C[C@@H](C(=O)NCCCCCNC(=O)CS)[C@@H](c3cccc(OCCO)c3)N2C1=O | 0.19 (inactive) | 0.144 | 1.59 (inactive) | -0.0251 (inactive) | -0.89 (inactive) | 0.204 (inactive) | -0.0362 | 1.94 (inactive) | 0.816 (inactive) | 1.35
9 | CCCC=C(CCC)[C@@H](NC(=O)OCC(C)C)c1ccc(C(=O)OC)cc1 | -0.531 (inactive) | 0.506 | -1.17 (inactive) | -0.781 (inactive) | -1.07 (inactive) | -1.47 (inactive) | 1.31 | 0.115 (inactive) | 1.89 (inactive) | 1.97
10 | C=CCOC(=O)[C@@H]1[C@H]2C(=O)O[C@H](c3ccccc3)[C@H](c3ccccc3)N2[C@H](c2ccc(OCCOC(=O)[C@H]3C[C@H]4C(=O)N[C@@H](CCCCN(C)C)C(=O)N4[C@H]3c3ccc(O)cc3)cc2)[C@@]12C(=O)Nc1ccc(I)cc12 | -1.09 (inactive) | 0.0313 | -0.202 (inactive) | 0.422 (inactive) | 3.69 (inactive) | -0.116 (inactive) | -1.34 | 1.6 (inactive) | 0.182 (inactive) | 0.946
11 | C#CCN1[C@@H](Cc2ccccc2)C(=O)O[C@H](Cc2ccccc2)[C@@H]1/C=C/C1CC1 | 0.827 (inactive) | -0.103 | -0.396 (inactive) | 0.317 (inactive) | -0.199 (inactive) | -0.48 (inactive) | -0.328 | -0.279 (inactive) | -0.284 (inactive) | -2.19
12 | CCOC(=O)C[C@H]1[C@H](OC(=O)Cc2ccc3c(c2)OCO3)[C@@H](NC(=O)c2ccc3ccccc3n2)c2cc(OCCCO)ccc2N1C(=O)Cc1ccc(OC)cc1 | 2.14 (inactive) | -0.0573 | 21.8 (active) | 5.31 (inactive) | -0.997 (inactive) | 0.0217 (inactive) | 2.03 | -1.47 (inactive) | 0.824 (inactive) | 0.159
13 | COCCOC(=O)N1C(=O)[C@@]2(c3cc(C#CCNC(N)=O)ccc31)[C@H](C(=O)Nc1nc3ccccc3s1)[C@H]1C(=O)O[C@H](c3ccccc3)[C@H](c3ccccc3)N1[C@@H]2c1ccccc1OCCO | 1.14 (inactive) | 0.646 | 2.15 (inactive) | 0.215 (inactive) | 0.483 (inactive) | -1.08 (inactive) | 2.18 | 1.41 (inactive) | 0.695 (inactive) | 0.934
